# PubChem BioAssay
# Calls of active or inactive are those of the source.
# Key:
# [1] = test system: Plasmodium falciparum Sir2 (PF13_0152, Sir2A); assay: pfSir2 binders on small-molecule microarrays, primary screen, biochemical, small-molecule microarray, 635 nm fluorescence (AID 1098); conditions: small-molecule microarray binding, fluorescence 635 nm; higher = more signal;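 further: score merges spot fluorescence intensity with its signal-to-noise ratio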
# [2] = small-molecule microarray binders of probe aDKK1, primary screen, biochemical, biotinylated probe, 635/667 nm fluorescence (AID 1099); conditions: higher = more signal;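 further: score merges 667nm spot fluorescence with signal to noise across triplicate slides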
# [3] = small-molecule microarray binders of probe aCHRDL2, primary screen, biochemical, biotinylated probe, 635/667 nm fluorescence (AID 1100); conditions: higher = more signal
# [4] = splicing luciferase reporter signal modulators, primary screen, spliceosome inhibition project, cell-based, HEK293, splice +/- reporter (AID 1101); conditions: luminescence, 24 h, higher = more signal, called active from +8 up or from −8 down;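 further: HEK293 cells carrying a splicing-competent luciferase reporter gene; test concentration not given here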
# [5] = molecular target: Fibroblast growth factor 10 (Homo sapiens) (UniProt O15520); assay: FGF10 binders on small-molecule microarrays, primary screen, biochemical, small-molecule microarray, 635 nm fluorescence (AID 1102); conditions: FGF10 binding, fluorescence 635 nm, higher = more signal
# [6] = test system: glycogen synthase kinase-3 (GSK3A per assay name; protocol says GSK3B); assay: GSK3 binders on small-molecule microarrays, primary screen, biochemical, small-molecule microarray, 635 nm fluorescence, GSK3A (AID 1103); conditions: small-molecule microarray binding, fluorescence 635 nm; higher = more signal; further: the record names both GSK3A and GSK3B
# [7] = molecular target: Epidermal growth factor receptor (Homo sapiens) (UniProt P00533); assay: EGFR binders on small-molecule microarrays, primary screen, biochemical, small-molecule microarray, 635 nm fluorescence (AID 1104); conditions: EGFR binding, higher = more signal;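 further: score merges 667 nm emission intensity with spot signal to noise over triplicate slides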
# [8] = molecular target: Follistatin-related protein 3 (Homo sapiens) (UniProt O95633); assay: FSTL3 binders on small-molecule microarrays, primary screen, biochemical, small-molecule microarray, 635 nm fluorescence (AID 1105); conditions: FSTL3 binding, higher = more signal;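 further: score merges emission near 667 nm and signal to noise per printed spot across three slides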
# [9] = molecular target: Dickkopf-related protein 1 (Homo sapiens) (UniProt O94907); assay: DKK1 binders on small-molecule microarrays, primary screen, biochemical, small-molecule microarray, 635 nm fluorescence scan (AID 1106); conditions: DKK1 binding, higher = more signal;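 further: score merges emission near 667 nm with signal to noise over three replicate slides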
# [10] = test system: Inhibin beta A chain (activin A); assay: INHBA (activin A) binders on microarrays, primary screen, biochemical, small-molecule microarray, 635 nm fluorescence scan (AID 1107); conditions: small-molecule microarray binding, higher = more signal;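 further: mouse activin A protein probed at 4.33 µg/mL on printed slides; score merges bound-protein fluorescence near 667 nm with spot signal-to-noise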
# [11] = test system: Human papillomavirus type 1a protein E7 (residues 44-93); assay: HPV1a E7 fragment binders on microarrays, primary screen, biochemical, small-molecule microarray, residues 44-93, 635 nm fluorescence (AID 1108); conditions: small-molecule microarray binding, fluorescence 635 nm; higher = more signal;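 further: E7 fragment applied at 1 µg/mL in TBST for 1 h at 4 C; score combines spot fluorescence with its signal to noise ratio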
# [12] = modulators of HCV replicon luciferase signal, primary screen, HCV replication inhibitor project, Huh7 cells, luciferase reporter (AID 1109); conditions: 48 h, higher = more signal;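 further: huh7 hepatoma cells harbouring a luciferase neomycin HCV replicon reporter; luciferase luminescence as measure of HCV replicon replication; test concentration not given here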
# [13] = molecular target: Left-right determination factor 2 (Homo sapiens) (UniProt O00292); assay: LEFTY2 binders on small-molecule microarrays, primary screen, biochemical, small-molecule microarray, 635 nm fluorescence scan (AID 1110); conditions: LEFTY2 binding, higher = more signal
# [14] = molecular target: Calmodulin-1 (Homo sapiens) (UniProt P0DP23); assay: CALM1 binders on microarrays, EGTA buffer, profiling panel, biochemical, small-molecule microarray, Cy5-labelled CALM1 (AID 1111); conditions: Cy5-CALM1 binding fluorescence, higher = more signal;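 further: labelled calmodulin applied in Tris saline Tween buffer holding calcium plus EGTA and DTT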
# [15] = molecular target: Calmodulin-1 (Homo sapiens) (UniProt P0DP23); assay: calcium-bound CALM1 binders on microarrays, profiling panel, artefact control for SMM control-protein annotation, biochemical, small-molecule microarray, Cy5-labelled CALM1, plus calcium (AID 1112); conditions: Cy5-CALM1 binding fluorescence, higher = more signal;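 further: score merges spot fluorescence with signal to noise from triplicate slides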
# [16] = small-molecule microarray binders of probe aWnt5a, primary screen, biochemical, biotinylated probe, 635/667 nm fluorescence (AID 1113); conditions: higher = more signal;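 further: score merges 667 nm fluorescence intensity with signal-to-noise per printed feature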
# [17] = small-molecule microarray binders of probe aShh, primary screen, biochemical, biotinylated probe, 635/667 nm fluorescence (AID 1114); conditions: higher = more signal;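 further: probe is biotin-labelled aShh protein from a stem cell growth factor screen; measures binding of labelled protein to compounds printed on the slide; score merges feature fluorescence at 667 nm with signal-to-noise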
# [18] = small-molecule microarray binders of probe aNog, primary screen, biochemical, biotinylated probe, 635/667 nm fluorescence (AID 1115); conditions: higher = more signal;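 further: probe is biotinylated aNog protein used at 0.15 µg/mL for 1 h at 4 C; z-score combines 667 nm fluorescence of each spot with its signal to noise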
# [19] = molecular target: Torsin-1A-interacting protein 1 (Homo sapiens) (UniProt Q5JTV8); assay: LAP1 binders from COS7 cell lysate, primary screen, small-molecule microarray, 635/667 nm fluorescence (AID 1116); conditions: COS7-hLAP1 lysate binding, 635 nm fluorescence, higher = more signal
# [20] = molecular target: Alpha-bungarotoxin (Bungarus multicinctus) (UniProt P60615); assay: alpha-bungarotoxin binders on microarray, profiling panel, artefact control for SMM control protein annotation, biochemical, small-molecule microarray, Alexa647 label, 635/667 nm fluorescence (AID 1117); conditions: alpha-BTX-A647 binding fluorescence, higher = more signal
# Alpha-bungarotoxin (Bungarus multicinctus), sequence (P60615 whole entry, looked up): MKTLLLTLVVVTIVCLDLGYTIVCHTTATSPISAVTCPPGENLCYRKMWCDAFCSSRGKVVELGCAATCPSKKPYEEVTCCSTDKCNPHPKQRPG
# Epidermal growth factor receptor (Homo sapiens), sequence (P00533 whole entry, looked up): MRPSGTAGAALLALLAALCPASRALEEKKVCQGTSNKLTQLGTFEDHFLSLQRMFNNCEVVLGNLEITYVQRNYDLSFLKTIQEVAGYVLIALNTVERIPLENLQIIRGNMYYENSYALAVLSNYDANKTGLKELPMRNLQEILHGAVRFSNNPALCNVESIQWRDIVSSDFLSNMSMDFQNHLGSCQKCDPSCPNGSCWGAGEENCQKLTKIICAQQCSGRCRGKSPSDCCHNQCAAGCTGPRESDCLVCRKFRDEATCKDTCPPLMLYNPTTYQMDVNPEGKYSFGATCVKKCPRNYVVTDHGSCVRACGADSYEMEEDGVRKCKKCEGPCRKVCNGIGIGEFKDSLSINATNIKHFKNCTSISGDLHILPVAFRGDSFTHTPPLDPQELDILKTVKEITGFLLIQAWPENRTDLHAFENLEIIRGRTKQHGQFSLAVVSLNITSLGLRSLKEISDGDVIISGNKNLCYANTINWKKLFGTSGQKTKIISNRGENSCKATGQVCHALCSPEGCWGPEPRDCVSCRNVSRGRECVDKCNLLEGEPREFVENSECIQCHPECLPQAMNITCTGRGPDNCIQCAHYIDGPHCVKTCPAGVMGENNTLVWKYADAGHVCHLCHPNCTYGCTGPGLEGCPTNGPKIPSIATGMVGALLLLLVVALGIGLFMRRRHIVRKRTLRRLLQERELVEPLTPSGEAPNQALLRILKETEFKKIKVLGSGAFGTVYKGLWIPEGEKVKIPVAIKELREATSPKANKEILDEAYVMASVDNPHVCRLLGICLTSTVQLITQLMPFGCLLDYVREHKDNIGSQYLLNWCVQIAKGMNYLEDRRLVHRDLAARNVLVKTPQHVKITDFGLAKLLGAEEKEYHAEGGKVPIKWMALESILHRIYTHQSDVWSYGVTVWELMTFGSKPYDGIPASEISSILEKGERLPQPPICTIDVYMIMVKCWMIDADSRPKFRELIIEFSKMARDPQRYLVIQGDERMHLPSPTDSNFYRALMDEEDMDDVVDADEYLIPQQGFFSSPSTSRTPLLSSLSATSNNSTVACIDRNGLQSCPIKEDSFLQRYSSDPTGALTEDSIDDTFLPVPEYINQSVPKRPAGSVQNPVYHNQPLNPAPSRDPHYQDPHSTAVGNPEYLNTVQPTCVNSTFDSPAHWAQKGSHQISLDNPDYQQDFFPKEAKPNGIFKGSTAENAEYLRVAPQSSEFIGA
# Fibroblast growth factor 10 (Homo sapiens), sequence (O15520 whole entry, looked up): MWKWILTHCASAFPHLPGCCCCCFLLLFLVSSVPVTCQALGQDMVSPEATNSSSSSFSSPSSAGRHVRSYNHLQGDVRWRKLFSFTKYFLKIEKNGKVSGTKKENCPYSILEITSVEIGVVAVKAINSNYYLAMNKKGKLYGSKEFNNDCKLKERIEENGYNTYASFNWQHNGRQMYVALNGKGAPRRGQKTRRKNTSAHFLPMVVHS
# Left-right determination factor 2 (Homo sapiens), sequence (O00292 whole entry, looked up): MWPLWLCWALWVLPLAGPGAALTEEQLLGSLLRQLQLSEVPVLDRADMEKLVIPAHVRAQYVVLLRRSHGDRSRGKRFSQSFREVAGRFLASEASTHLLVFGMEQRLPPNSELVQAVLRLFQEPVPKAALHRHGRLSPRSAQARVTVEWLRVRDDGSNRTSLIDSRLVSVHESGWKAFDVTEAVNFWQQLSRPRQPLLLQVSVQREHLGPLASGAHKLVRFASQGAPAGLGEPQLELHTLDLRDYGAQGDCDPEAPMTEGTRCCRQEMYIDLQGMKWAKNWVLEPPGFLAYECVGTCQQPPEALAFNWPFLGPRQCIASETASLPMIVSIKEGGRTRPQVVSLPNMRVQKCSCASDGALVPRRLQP
# Dickkopf-related protein 1 (Homo sapiens), sequence (O94907 whole entry, looked up): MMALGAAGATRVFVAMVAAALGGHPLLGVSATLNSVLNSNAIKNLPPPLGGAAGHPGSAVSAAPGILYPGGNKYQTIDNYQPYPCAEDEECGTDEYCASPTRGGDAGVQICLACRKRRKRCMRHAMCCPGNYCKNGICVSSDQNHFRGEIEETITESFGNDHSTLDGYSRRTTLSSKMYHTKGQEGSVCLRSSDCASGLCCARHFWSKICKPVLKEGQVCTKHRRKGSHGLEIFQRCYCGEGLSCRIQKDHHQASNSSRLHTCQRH
# Torsin-1A-interacting protein 1 (Homo sapiens), sequence (Q5JTV8 whole entry, looked up): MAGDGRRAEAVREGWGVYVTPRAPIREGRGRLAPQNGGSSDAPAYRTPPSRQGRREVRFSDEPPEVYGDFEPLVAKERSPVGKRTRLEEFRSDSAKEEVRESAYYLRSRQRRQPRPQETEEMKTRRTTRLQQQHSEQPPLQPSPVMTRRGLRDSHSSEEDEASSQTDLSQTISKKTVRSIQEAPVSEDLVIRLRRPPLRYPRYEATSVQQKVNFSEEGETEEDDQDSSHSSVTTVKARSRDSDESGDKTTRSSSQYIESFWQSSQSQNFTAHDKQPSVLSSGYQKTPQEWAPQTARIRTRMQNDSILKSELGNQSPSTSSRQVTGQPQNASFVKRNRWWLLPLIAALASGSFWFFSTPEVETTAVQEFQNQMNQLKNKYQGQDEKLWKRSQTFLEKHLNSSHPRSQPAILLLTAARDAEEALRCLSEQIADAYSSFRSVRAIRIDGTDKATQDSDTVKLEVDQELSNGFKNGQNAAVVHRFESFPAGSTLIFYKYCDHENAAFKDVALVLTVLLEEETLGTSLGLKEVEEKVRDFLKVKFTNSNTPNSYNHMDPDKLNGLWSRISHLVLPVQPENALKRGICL
# Follistatin-related protein 3 (Homo sapiens), sequence (O95633 whole entry, looked up): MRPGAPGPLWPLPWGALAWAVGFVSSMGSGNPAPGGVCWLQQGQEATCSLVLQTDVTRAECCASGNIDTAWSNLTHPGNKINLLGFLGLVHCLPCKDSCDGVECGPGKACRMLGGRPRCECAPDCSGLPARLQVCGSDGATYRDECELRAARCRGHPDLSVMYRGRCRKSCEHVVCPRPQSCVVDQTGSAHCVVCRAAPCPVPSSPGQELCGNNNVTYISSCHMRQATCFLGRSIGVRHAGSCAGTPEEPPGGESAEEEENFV
SMILES,composite z-score [1],composite z-score [2],composite z-score [3],z-score [4],composite z-score [5],composite z-score [6],composite z-score [7],composite z-score [8],composite z-score [9],composite z-score [10],composite z-score [11],z-score [12],composite z-score [13],composite z-score [14],composite z-score [15],composite z-score [16],composite z-score [17],composite z-score [18],composite z-score [19],composite z-score [20]
CN(C)CCCNC(=O)[C@@H]1c2ccccc2C(=O)N(C2Cc3ccccc3C2)[C@H]1c1ccc(CO)cc1,1.78,0.227,0.559,-0.196 (inactive),-0.514,1.27,-0.741,-0.12,-0.273,0.923,1.1,-1.9,-0.625,-0.0693,-0.875,0.0436,0.0766,0.467,0.814,0.438
COc1ccc(NC(=O)O[C@H]2[C@H](OC(=O)Nc3ccc4c(c3)OCO4)[C@H](OC(=O)Nc3ccc4c(c3)OCO4)[C@@H](OC)O[C@@H]2CO)cc1,1.51,0.125,0.58,-0.213 (inactive),0.81,1.23,-0.385,0.59,0.409,0.753,1.08,0.0346,-0.0444,0.888,-0.958,-0.0643,0.0469,-0.147,0.94,0.425
COC(=O)[C@]1(CO)N=C(c2ccc(OCCCO)cc2)O[C@@H]1c1ccccc1CN=[N+]=[N-],0.853,0.109,0.292,0.706 (inactive),0.0716,0.421,-0.237,0.0239,0.102,0.193,-0.0942,0.606,-0.266,-0.738,-0.0036,-0.145,0.0611,-0.0007,0.751,-0.0756
COCCn1c(C(=O)N2CCCC2)cc2c1C[C@H]1CN(C(=O)c3ccccc3)[C@@](Cc3ccccc3)(C(=O)OC)[C@@H]21,1.06,0.592,0.268,-1.09 (inactive),1.15,1.26,-0.273,0.166,0.257,0.693,1.51,-0.976,0.222,1.89,0.808,0.869,1.3,2.73,1.12,0.253
[N-]=[N+]=NCc1ccccc1C[C@]1(C(=O)O)COC(c2ccc(OCCCO)cc2)=N1,0.991,0.261,1.12,0.544 (inactive),-0.472,-1.19,-0.756,-0.757,-1.27,0.616,-0.523,-0.35,-1.47,0.0347,1.01,-0.15,-0.341,-0.277,-1.24,-0.711
CN(C)CCCCNC(=O)[C@H]1C[C@H]2C(=O)NCC(=O)N2[C@H]1c1cccc(OCCO)c1,0.828,-0.173,0.084,-0.706 (inactive),1.02,-0.54,0.138,0.186,0.168,-0.09,-0.433,0.195,-0.443,0.0097,0.706,-0.0685,-0.285,-0.437,0.668,-0.115
